Most compounds without a hit are left out; they make up all but 21% or so of the library.
Pf growth 96h – P. falciparum growth inhibition at 96 hour, primary screen for plastid delayed-death inhibitors; 320,000 tested, 6.9% active; AID 504834; Potency, µM (top dose mostly 28.7 µM), without a hit: at the top dose activity change, negative = inhibition, most hits filed as inhibitors; P. falciparum luciferase reporter growth, 96 h; note: potency is the fitted concentration of half-maximal effect; % is set by controls: 0 for no effect and ±100 for the full control effect
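P. falciparum expressing integrated firefly luciferase, in erythrocytes at 2% hematocrit, 0.05% parasitemia, incubated with compounds 96 h at 37 C, 5% CO2. Growth inhibition read as loss of luminescence; two-generation exposure targets delayed-death apicoplast inhibitors.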
HCV inhibitor – inhibitors of hepatitis C virus infection; Huh7.5.1 HCVcc-Cre infection, luciferase reporter, 44 h; Potency, µM (highest dose often 41.8 µM), for inactives: at the highest dose activity change, negative = inhibition, actives largely listed as inhibitors; 340,000 tested, 3.4% active; AID 651820; note: potency is the fitted concentration of half-maximal effect; % is set by controls: 0 for no effect and ±100 for the full control effect
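Cells (1,000/well) were plated 4 h before compound, then infected with HCVcc-Cre virus (~0.5 moi). After 44 h further culture, infection was read as luciferase luminescence following a 15 min substrate incubation at room temperature.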
Pf growth 48h – P. falciparum growth inhibition at 48 hours (one generation); P. falciparum luciferase growth in erythrocytes, 48 h; Potency, µM (titrated, usually from 28.7 µM), for the others: at the top dose activity change, negative = inhibition, actives largely listed as inhibitors; 310,000 tested, 5.9% active; AID 504832; note: potency is the fitted concentration of half-maximal effect; % is set by controls: 0 for no effect and ±100 for the full control effect
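First compound was added to culture medium, then infected red cells at 0.1% parasitemia and 2% hematocrit (final). After incubation at 37 C under 5% CO2, luciferase detection reagent was dispensed and light output recorded.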
Shiga inhibitor – Shiga toxin inhibition. inhibition, % at 38.7 µM. Vero cells, Shiga toxin protein synthesis inhibition reporter. 290,000 tested, 9.2% active; in the data active = inhibition mostly above about 28%, no sharp cut-off; inactive = mostly below about 43%; note: 0% is about no effect
AMA1-RON2 inh – disrupts binding of P. falciparum AMA1 to RON2; AlphaScreen AMA1-biotinylated RON2 peptide binding; Potency, µM (top dose mostly 58.2 µM), inactives show top-dose activity change, negative = inhibition, most hits filed as inhibitors; 360,000 tested, 0.2% active; AID 720542;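 note: potency is the fitted concentration of half-maximal effect; 0% = vehicle wells and -100% = peptide control; nearly all actives have a fitted effect of over 45% in size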
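AMA1 (3D7) with his tag at 25 nM final met compounds first, then biotinylated RON2 peptide at 25 nM; detection used donor plus acceptor beads, 10 µg/mL apiece, read by AlphaScreen after 30 min at room temperature.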
Cycloheximide cs – affects cycloheximide protein synthesis inhibition readout, counter-screen; 300,000 tested, 12% active; cell reporter, cycloheximide protein synthesis inhibition counterscreen; max response, %; AID 2314; in the data active = max response mostly above about 13%, no sharp cut-off; inactive = mostly below about 14%; note: read at 38.3 µM for the half of the compounds with a filed dose; 0% is about no effect
Active calls of the source: *; u = inconclusive; x = no result given; [ ] = dose if it differs, or a comment. Unless noted, calls come from the whole dose curve; as a rule, active = well fitted curve in the direction sought with a large enough effect; inconclusive = small, poorly fitted or top-dose-only effect, or another doubt; inactive = no such curve, though single readings can be large; an effect the other way counts as inactive or inconclusive.

SMILES | Pf growth 96h | HCV inhibitor | Pf growth 48h | Shiga inhibitor | AMA1-RON2 inh | Cycloheximide cs
O=C(OCc1ccccc1)N1CCN(C(c2ccnc3ccccc23)c2nnnn2-c2ccc3c(c2)OCCO3)CC1 (centres undefined) | x | x | x | x | -5% | x
CCC1(c2ccc(F)cc2)NC(=O)N(CC(=O)N2c3ccccc3CC2C)C1=O (centres undefined) | u | 10% | u | x | -2% | x
COc1ccccc1NC(=O)c1cccnc1 | -1% | -16% | 23% | -5 | 6% | -1
Cc1ccc(NC(=O)Cn2nnc3ccccc32)cc1 | -24% | 5% | 96% | 68* | -7% | 37*
NC(=O)CC(NC(=O)Cc1ccc(Br)cc1)c1ccc(NCCN2CCCCC2)c([N+](=O)[O-])c1 (centres undefined) | 0.01µM* | -9% | 29% | 1 | -1% | 2
Cn1c(COc2ccc([N+](=O)[O-])cc2)nnc1SCC(=O)NCC1CCCO1 (centres undefined) | u | 31% | 20% | -5 | 0% | -12
Cc1ccc2nc(SCC(=O)Nc3cc(C)on3)nc(=O)n2c1 | 6% | -1% | u | x | 10% | x
COC(=O)c1c(NC(=O)C2c3ccccc3Oc3ccccc32)sc(C)c1C | u | u | 19% | -14 | 7% | 1
O=C(Nc1ccc(Cl)cc1Cl)N1CCN(c2ncccn2)CC1 | 25% | -26% | 33% | 23 | -4% | 27
COc1cccc2cc(-c3cc(=O)oc4cc(C)c(OCC(C)=O)cc34)oc12 | -6% | u | 19% | -5 | 0% | -2
Cc1[nH]nc(N=CC2=C(O)CC(c3ccco3)CC2=O)c1-c1ccccc1 (centres undefined) | 7.4µM* | u | u | 73 | -11% | 14*
Nc1c(Cl)cc2c(c1Oc1ccccc1)C(=O)c1ccccc1C2=O | u | -18% | x | 27 | -21% | 29*
COc1cc(-c2nc(-c3ccccc3)c(-c3cc([N+](=O)[O-])ccc3C)[nH]2)cc(OC)c1OC | u | 13µM* | 2.6µM* | -4 | -28% | 4
Cc1nn(-c2ccccc2)c2nc(N)c(C#N)c(-c3ccc(F)cc3)c12 | u | u | 12µM* | 3 | 3% | 6
N=C(N)c1ccc2cc(OC(=O)c3ccc(N=C(N)N)cc3)ccc2c1 | 1.1µM* | x | 12µM* | x | x | x
CCCOc1ccc(/C(O)=C2/C(=O)C(=O)N(CCOC)C2c2cccnc2)cc1 (centres undefined) | u | x | 1µM* | -10 | x | 7
CC(C)(N)C(=O)N[C@@H](Cc1cnc[nH]1)C(=O)N[C@H](Cc1ccc2ccccc2c1)C(=O)N[C@H](Cc1ccccc1)C(=O)N[C@@H](CCCCN)C(N)=O | x | x | x | 3 | x | 10
COc1ccc(/C=N/NC(=O)c2cc(OC)c(OC)c(OC)c2)cc1CN1CCc2cc(OC)c(OC)cc2C1C (centres undefined) | u | 2µM* | u | -9 | -12% | -2
Cc1nn(Cc2c(F)c(F)c(F)c(F)c2F)c(C)c1NC(=O)c1cccc(COc2ccc(Cl)cc2)c1 | 261% | u | 133% | 136* | -3% | 83*
COc1ccc(O)c(C(=O)CC(=O)c2ccc(F)cc2)c1 | 5% | -8% | x | 51 | 35% | 20*
Fc1ccccc1CSc1nnc(-c2cccs2)o1 | x | 13% | 183% | 88* | 23% | 44*
CC(O)c1cccc2cc(C(O)CNC(C)(C)C)oc12 (centres undefined) | x | x | x | -9 | x | -10
CCN(CC)CCCN(Cc1cc2cc3c(cc2[nH]c1=O)OCCO3)C(=O)Nc1ccccc1 | x | -21% | 10µM* | -4 | 6% | -3
Cc1cccc(CN(C)C[C@H]2OCc3cnnn3CCCC(=O)N([C@@H](C)CO)C[C@@H]2C)c1 | x | x | x | x | 7% | x
CCN(CC)c1ccc(/C=N/NC(=O)c2nnn(-c3nonc3N)c2CN(C)C2CCCCC2)cc1 | x | x | x | x | 8% | x
SMILES | Pf growth 96h | HCV inhibitor | Pf growth 48h | Shiga inhibitor | AMA1-RON2 inh | Cycloheximide cs
Cc1cs/c(=N\N=C\c2cccc([N+](=O)[O-])c2)n1Cc1ccco1 | 219% | 12% | 16% | -9 | -4% | -2
CCOc1ccc2ccccc2c1/C=N/NC(=O)c1cc(C)[nH]n1 | 12% | -27% | -6% | -5 | 0% | -3
O=C(Nc1ccccc1)c1ccc(S(=O)(=O)NCc2ccco2)cc1 | 1% | u | -1% | -7 | -3% | -1
COc1ccc(-c2csc(-n3ncc(C(=O)O)c3C(F)(F)F)n2)cc1 | 40% | 14% | 15%[0.00184 µM] | 135* | 11% | 74*
COc1ccc(CCNc2ncnc3c2nnn3Cc2ccccc2)cc1OC | u | u | u | -13 | -1% | -2
COc1cc(OC)cc(C(=O)NNC(=O)CCC(=O)c2cc(C)sc2C)c1 | x | -7% | x | x | 20%[11.6 µM] | x

Screens as filed in PubChem.
